Bioassay records (PubChem BioAssay)
A selection: hits, their analogues and other compounds. The true share with any hit is near 2.4%.
CHO-K1 Ca antag – counter-screen for M1 antagonists: effect in parental CHO-K1 cells; ATP-induced calcium, Fluo-8 fluorescence; inhibition, % at 3 µM; hit rate 0.6% among 360,000;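 active = inhibition above a per-plate cutoff, the plate's mean sample inhibition plus 3 SD, cut at about 24% in these data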;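 note: 0% = DMSO plus EC80 ATP and 100% = DMSO alone without ATP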
M1 ag parental – counter-screen for M1 agonists: effect in parental CHO-K1 cells. Fluo-8 calcium fluorescence; scaled to maximal ATP response, vehicle zero. AID 602248, 2012. activation, % at 3 µM. hit rate 0.48% among 360,000; in the data active = activation above about 15%;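 note: untransfected CHO-K1 host cells lacking M1 receptor as counterscreen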
CHRM1 PAM – human M1 muscarinic receptor positive allosteric modulators, primary screen, CHO-K1 cells, Fluo-8 calcium fluorescence, 1536-well | hit rate 0.088% among 360,000 | activation, % at 3 µM | CHO-K1 hM1, ACh EC20; 0% = ACh EC20, 100% = maximal ACh | Muscarinic acetylcholine receptor M1 (Homo sapiens), P11229; in the data active = activation above about 19%, passing the limit was not always enough
Target sequence (P11229 whole entry, looked up): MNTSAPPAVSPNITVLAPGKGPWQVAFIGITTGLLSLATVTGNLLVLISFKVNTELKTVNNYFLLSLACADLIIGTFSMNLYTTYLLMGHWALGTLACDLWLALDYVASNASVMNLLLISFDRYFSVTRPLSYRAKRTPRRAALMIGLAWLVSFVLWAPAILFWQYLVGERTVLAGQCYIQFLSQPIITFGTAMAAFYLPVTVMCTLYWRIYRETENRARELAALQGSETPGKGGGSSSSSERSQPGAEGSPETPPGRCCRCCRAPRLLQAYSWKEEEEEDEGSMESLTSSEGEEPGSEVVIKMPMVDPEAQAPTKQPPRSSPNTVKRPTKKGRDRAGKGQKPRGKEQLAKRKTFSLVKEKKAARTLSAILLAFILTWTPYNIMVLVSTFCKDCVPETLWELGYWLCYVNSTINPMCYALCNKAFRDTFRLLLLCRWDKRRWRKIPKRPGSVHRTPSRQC
CHRM1 antagonist – human M1 muscarinic receptor antagonists, primary screen, CHO-K1 cells, Fluo-8 calcium fluorescence, 1536-well. CHO-K1 hM1, ACh EC80 antagonist. Muscarinic acetylcholine receptor M1 (Homo sapiens), P11229. hit rate 1.3% among 360,000. inhibition, % at 3 µM;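 active = percent inhibition above its own plate's cutoff, namely the mean of that plate's compound wells plus 3 SD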;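 note: peak over basal fluorescence ratio during 140 s after agonist addition; 0% = ACh EC80 plus DMSO and 100% = DMSO alone without agonist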
CHO-K1 Ca PAM – nonselective calcium activators in parental CHO-K1 cells, primary screen, counter-screen for M1 PAM project, cell-based, Fluo-8 calcium fluorescence, full deck, 1536-well | ATP EC20; 0% at ATP EC20, 100% at ATP max | activation, % at 3 µM | hit rate 0.02% among 360,000;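 active = activation above the run cutoff, the mean activation of all test compounds plus 3 SD, cut at about 40% in these data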;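 note: peak over basal fluorescence ratio in a 140 s read after ATP addition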
CHRM1 agonist – human M1 muscarinic receptor agonists, primary screen, Fluo-8 calcium fluorescence, CHO-K1 cells, HTS | CHO-K1 hM1, agonist mode; 0% DMSO, 100% acetylcholine EC100 | activation, % at 3 µM | hit rate 0.33% among 360,000 | Muscarinic acetylcholine receptor M1 (Homo sapiens), P11229;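 active = activation above the run's mean compound activation plus 3 SD, cut at about 16% in these data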;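 note: peak over basal fluorescence ratio within a 140 s kinetic read after compound addition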
* = called active by the depositor.

SMILES | CHO-K1 Ca antag | M1 ag parental | CHRM1 PAM | CHRM1 antagonist | CHO-K1 Ca PAM | CHRM1 agonist
Cc1ccc(OCC(=O)Nc2ccncc2)cc1C | -15 | 10 | -4 | 6 | 15 | 3
Cc1ccc(-c2[nH]ncc2C(=O)c2ccc(Br)cc2)c(O)c1 | -1 | 3 | 11 | -11 | 4 | -1
O=C(CN1CCCC1)NC(c1ccccc1)c1ccccc1 | 10 | 0 | -26 | 69* | -13 | -8
COc1cccc(-c2nn(C)c3sc(C(=O)N4CCN(c5ccccn5)CC4)cc23)c1 | -1 | 5 | -14 | 22* | 14 | -1
CCc1ccc(NC(=O)NCCN2CCN(c3ccc(OC)cc3)CC2)cc1 | 1 | 15* | -3 | 7 | 12 | -4
COc1ccc(C(=O)C2CCCN(Cc3ccc4c(c3)OCCO4)C2)cc1F (stereo not given) | -13 | 2 | -20 | 12 | 13 | -6
CCOC(=O)C1(CCOC)CCN(C/C=C/c2ccccc2OC)CC1 | 31* | 6 | -11 | 17 | -1 | -5
Cc1ccc(S(=O)(=O)n2cnc3cc([N+](=O)[O-])ccc32)cc1C | -7 | 1 | 5 | -4 | 20 | -5
C[C@H]1CN([C@@H](C)CO)C(=O)CCCn2nncc2CO[C@@H]1CN(C)Cc1ccc(-c2ccccc2)cc1 | 3 | 5 | -26 | 37* | 4 | -5
CC1CCN(c2ccc3c(c2)S(=O)(=O)c2cccc(C(=O)NCc4ccc(F)cc4)c2C3=O)CC1 | -12 | 3 | 6 | -4 | 17 | -2
Cc1ccc(/C=N/NC(=O)c2nnn(-c3nonc3N)c2-c2cccs2)cc1 | 1 | 33* | 13 | 6 | 30 | 69*
COc1ccc(OCC(=O)Nc2cccc3ncccc23)cc1 | 26* | 4 | -10 | 18 | -7 | 0
Cc1c(Cl)cccc1NC(=O)[C@@H](NC(=O)c1ccccc1Cl)C(C)C | 24* | 0 | 2 | 1 | -14 | -8
CN(Cc1ccccc1)C(=O)c1cccc(NC(=O)Cc2ccc([N+](=O)[O-])cc2)c1 | -5 | 10 | -23 | 16 | -5 | -8
O=S(=O)(c1cccc2cnccc12)N1CCCNCC1 | 1 | 0 | -5 | -9 | -6 | -6
COc1ccccc1CNC(=O)C1CCCC1 | -8 | 0 | -4 | 6 | -16 | -1
NC(=O)CSc1nnc(-c2ccncc2)o1 | -2 | 0 | 8 | -6 | 22 | -3
Cc1[nH]c2ccccc2c1C(c1ccccn1)N1CCCC1 (stereo not given) | -9 | 0 | 17 | -25 | 15 | 0
CCOC(=O)CN1C(=O)Nc2ccc(Br)cc2C1c1ccccc1 (stereo not given) | 2 | 0 | -22 | 50* | -4 | -6
C[C@@]12C(=O)Nc3ccc(Br)cc3C(=O)N1[C@H]1c3ccccc3OC[C@@H]1[C@@H]2c1ccccc1 | -7 | 0 | -14 | 27* | 12 | -4
Cc1c(O)ccc2c(-c3ccccc3)cc(=O)oc12 | 17 | 9 | -11 | 8 | 10 | 1
COc1ccccc1CCC(=O)Nc1ccc(S(=O)(=O)Nc2nccs2)cc1 | -16 | 1 | 15 | -14 | 4 | -4
CCc1ccc(NC(=O)CSc2nc(=O)n3cc(C)ccc3n2)cc1 | 43* | 0 | -1 | 4 | -8 | -3
CCc1nc2ccc(C(=O)N3CCN(C)CC3)cn2c1N(C)CCCc1ccccc1 | -14 | 2 | -30 | 33* | 14 | -8
Cc1ccccc1OCCN1CCC(Cc2ccccc2)CC1 | -19 | 4 | -11 | 9 | 29 | -3
SMILES | CHO-K1 Ca antag | M1 ag parental | CHRM1 PAM | CHRM1 antagonist | CHO-K1 Ca PAM | CHRM1 agonist
COC(=O)C1=C(C)NC(C)=C(C(=O)OC)C1c1ccc(NC(C)=O)cc1 | -15 | 0 | -5 | -12 | 12 | 32*
Fc1ccc(-c2ccc3c(c2)C2CC3CCN2)cc1 (stereo not given) | -2 | 5 | -30 | 39* | 6 | -4
CN(C(=O)COC(=O)c1ccc(S(=O)(=O)N2CCCC2)cc1)c1ccccc1 | -18 | 4 | -22 | 50* | 13 | -6
CN(C)S(=O)(=O)c1ccc(-c2csc(N/N=C/c3ccc(O)cc3)n2)cc1 | 16 | 7 | -12 | 37* | -10 | -1
Cc1cc(-c2nnc(-c3cccc(Cl)c3)o2)no1 | 2 | 18* | 13 | -9 | 13 | 6
C[C@@H]1CN([C@@H](C)CO)C(=O)CCCn2nncc2CO[C@@H]1CN(C)S(=O)(=O)c1ccc(C#N)cc1 | -4 | 0 | 3 | -9 | 5 | -2
Cc1c(NS(=O)(=O)c2cc(C(=O)NCCN(C)C)ccc2Cl)c(=O)n(-c2ccccc2)n1C | -6 | 1 | 12 | -16 | 9 | 0
Cc1ccc(N2C(=O)CSC23C(=O)Nc2ccccc23)cc1 (stereo not given) | -3 | 0 | -19 | 41* | 11 | -5
COc1ccc(CN(C)Cc2ccccc2)c(OC)c1OC | -1 | 0 | -4 | -8 | -5 | -10
CCOC(=O)C1=C(COC(=O)CCCOc2ccccc2)NC(=O)NC1C (stereo not given) | -5 | 7 | 5 | -7 | 5 | -1
Cc1cc(O)ccc1-c1cc(C(=O)NCc2ccc(F)cc2)[nH]n1 | -11 | 8 | -3 | 3 | -3 | 25*
CCC1(C)CC(C#N)(C#N)C(=O)NC1=O (stereo not given) | -5 | 1 | 4 | -4 | 18 | -3
COc1ccccc1-n1c(SCC(=O)N(C)C)nnc1-c1ccco1 | -3 | 0 | 7 | -7 | 14 | 0
CCOCCn1c(CN2CCN(C)CC2)nc2c1c(=O)n(C)c(=O)n2C | -6 | 0 | 29* | -31 | 18 | -1
COc1ccc(-c2coc3c(C(=O)Nc4cc(OC)c(OC)c(OC)c4)cccc23)c(C)c1 | -5 | 2 | -22 | 45* | -2 | -2
COc1cc(NS(=O)(=O)c2ccc(NC(=O)c3cccnc3)cc2)ncn1 | 7 | 0 | 7 | -8 | -26 | 1
O=S(=O)(NCCCc1ccccc1)c1ccccc1 | -6 | 1 | 4 | -5 | 7 | -6
C[N+]1(CCCCCCC(=O)/C=N/O)CCCCCC1 | 1 | 0 | 0 | -2 | 16 | -4
